These results are taken from PubChem BioAssay (NCATS).

“And” between values parts separate entries of the source, which are not always exact repeats. Equal values may be shown once. Results filed as inconclusive are left out. The source made the active and inactive calls. Calls follow the shape of the dose curve; as a rule, active = well fitted cell-killing curve with a large enough effect; inconclusive = small, poorly fitted or top-dose-only effect; inactive = flat fitted curve, though single readings scatter.

Nicotinamide N-methyltransferase (Homo sapiens), sequence (P40261 whole entry, looked up): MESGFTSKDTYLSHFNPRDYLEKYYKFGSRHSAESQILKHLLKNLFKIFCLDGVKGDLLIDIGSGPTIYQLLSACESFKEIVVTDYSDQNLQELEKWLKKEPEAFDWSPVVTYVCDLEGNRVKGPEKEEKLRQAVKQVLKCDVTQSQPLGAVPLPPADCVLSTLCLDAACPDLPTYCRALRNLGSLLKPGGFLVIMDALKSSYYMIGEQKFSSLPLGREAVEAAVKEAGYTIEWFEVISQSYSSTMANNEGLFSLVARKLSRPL

The first experiment concerns the target Nicotinamide N-methyltransferase (Homo sapiens) (UniProt P40261). Nature of the experiment: Confirmatory Screen for Target Class Profiling of Small Molecule Inhibitors of Methyltransferases (AID 1745852). The note with it: MTase-Glo luminescence, SAH detection, recombinant enzyme; measured here: NNMT max response; stronger effect = lower value.
Regarding `COc1cc(OC)c(/C=C2/C(=O)Nc3ccccc32)c(OC)c1`, the activity was -28.2%.

Regarding `COC1=C(OC)C(=O)c2ccccc2C1=O`, the activity is -23.6%.

Regarding `Oc1cc2c(cc1O)CN(C(=S)NCCc1ccc(Cl)cc1)CCC2`, the activity is -17.6%.

Take `O=C(c1cc(O)c(O)c([N+](=O)[O-])c1)c1ccccc1F`: the activity was -15.6%.

Regarding `Oc1ccccc1O`, the activity was -3.91%.

Turning to `CN1CCc2cccc3c2C1Cc1ccc(O)c(O)c1-3` (configuration not stated), the activity is 0.623%.

On to `COC(=O)C1=C(C)NC(C)=C(C(=O)OC)C1c1cccc(NC(=O)NCCCN2CCC(c3cccc(OC)c3)CC2)c1`, for which the activity was -24.5% and -25.9%.

As to `Oc1ccc(C2CNCc3sccc32)cc1O` (configuration not stated), the activity is -8.32%.

Turning to `O=C(O)CNC(=O)C(CS)Cc1ccccc1` (configuration not stated), the activity turned out to be 2.86%.

For the compound `O=Nc1ccc2oc(=O)ccc2c1`, the activity was -0.856%.

Consider `NO`, for which the activity was -5.7%.

For `O=C1NCc2c1c1c3ccccc3[nH]c1c1[nH]c3ccccc3c21`, the activity is -25.9%.

Regarding `CC(C)(C)c1ccc(S(=O)(=O)/C=C/C#N)cc1`, the activity is -4.25%.

On to `O=C1C(SCCO)=C(SCCO)C(=O)c2ccccc21`, for which the activity is -76.1%.

For the compound `O=C(O)CC[C@@H](C(=O)O)N1C(=O)c2ccccc2C1=O`, the activity is -12.9%.

`COc1cc(/C=C/C(=O)CC(=O)/C=C/c2ccc(O)c(OC)c2)ccc1O`: the activity is -4.44%.

Regarding `Oc1cc(O)cc(/C=C/c2ccc(O)c(O)c2)c1`, the activity is -18.4%.

Regarding `COc1ccc(Br)cc1S(=O)(=O)NC(=O)/C=C/c1ccccc1Cc1ccc2ccccc2c1`, the activity is -14.5%.

On to `COc1ccc(/C=C2\COc3ccc(C)cc3C2=O)cc1O`, for which the activity was -20.1%.

For `O=[N+]([O-])c1ccc(CNc2nc(NCc3cccc(C(F)(F)F)c3)nc3nc[nH]c23)cc1`, the activity is -49.3% and -10.9%.

For the compound `CCOC(=O)N1CCN(/[N+]([O-])=N/Oc2ccc([N+](=O)[O-])cc2[N+](=O)[O-])CC1`, the activity was -19%.

In the case of `COc1ccc(NC(=O)/C=C/c2ccc(Cl)cc2)cc1`, the activity was -60.9%.

Take `CCN(CC)CCCCNc1ncc2cc(-c3c(Cl)cccc3Cl)c(NC(=O)NC(C)(C)C)nc2n1`: the activity is -17.4% and -14.9%.

Turning to `CC(C)(C=O)Cc1cc(C(C)(C)C)c(O)c(C(C)(C)C)c1`, the activity was -8.99%.

`N.N.N.N.N.N.N.N.N.N.N.N.N.N.O.O.[Ru+4].[Ru+5].[Ru+5]`: the activity is -45.3%.

Regarding `COc1ccccc1CNCCCCCCNCCCCCCCCNCCCCCCNCc1ccccc1OC`, the activity was -17.7%.

For the compound `Fc1ccc(C(OCCCc2cnc[nH]2)c2ccc(F)cc2)cc1`, the activity was -23.2%.

Turning to `OCC1O[C@H]([S-])[C@H](O)[C@@H](O)[C@@H]1O.[Au+]` (some centres not stated), the activity is -21.4%.

The target in the next experiment is Phenylethanolamine N-methyltransferase (Homo sapiens) (UniProt P11086). The experiment is described as above. The note with it: MTase-Glo luminescence, SAH detection, recombinant enzyme; measured here: PNMT max response; stronger effect = lower value.
Phenylethanolamine N-methyltransferase (Homo sapiens), sequence (P11086 whole entry, looked up): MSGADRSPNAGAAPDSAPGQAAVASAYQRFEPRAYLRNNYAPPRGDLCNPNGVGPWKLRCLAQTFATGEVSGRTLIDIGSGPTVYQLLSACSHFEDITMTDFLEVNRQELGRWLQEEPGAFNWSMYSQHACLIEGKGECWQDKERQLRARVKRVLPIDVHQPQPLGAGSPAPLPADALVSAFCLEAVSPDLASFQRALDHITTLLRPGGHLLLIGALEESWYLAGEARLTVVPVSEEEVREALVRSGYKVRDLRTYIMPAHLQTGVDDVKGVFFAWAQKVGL
For the compound `COc1cc(OC)c(/C=C2/C(=O)Nc3ccccc32)c(OC)c1`, the activity was -34.5%.

Take `COC1=C(OC)C(=O)c2ccccc2C1=O`: the activity is -70.6%.

Regarding `Oc1cc2c(cc1O)CN(C(=S)NCCc1ccc(Cl)cc1)CCC2`, the activity worked out at 0.243%.

In the case of `O=C(c1cc(O)c(O)c([N+](=O)[O-])c1)c1ccccc1F`, the activity is -23.2%.

For `Oc1ccccc1O`, the activity worked out at 8.37%.

Consider `CN1CCc2cccc3c2C1Cc1ccc(O)c(O)c1-3` (configuration not stated), for which the activity was determined as 3.44%.

On to `COC(=O)C1=C(C)NC(C)=C(C(=O)OC)C1c1cccc(NC(=O)NCCCN2CCC(c3cccc(OC)c3)CC2)c1`, for which the activity was 0.516% and -5.06%.

Take `Oc1ccc(C2CNCc3sccc32)cc1O` (configuration not stated): the activity is 0.43%.

As to `O=C(O)CNC(=O)C(CS)Cc1ccccc1` (configuration not stated), the activity stood at 8.57%.

For the compound `O=Nc1ccc2oc(=O)ccc2c1`, the activity turned out to be 5.38%.

Turning to `NO`, the activity was determined as 4.25%.

`O=C1NCc2c1c1c3ccccc3[nH]c1c1[nH]c3ccccc3c21`: the activity was -28.7%.

As to `CC(C)(C)c1ccc(S(=O)(=O)/C=C/C#N)cc1`, the activity worked out at 5.53%.

With `O=C1C(SCCO)=C(SCCO)C(=O)c2ccccc21`, the activity was -72.3%.

In the case of `O=C(O)CC[C@@H](C(=O)O)N1C(=O)c2ccccc2C1=O`, the activity was -4.01%.

For `COc1cc(/C=C/C(=O)CC(=O)/C=C/c2ccc(O)c(OC)c2)ccc1O`, the activity stood at 9.5%.

For `Oc1cc(O)cc(/C=C/c2ccc(O)c(O)c2)c1`, the activity is -8.17%.

Regarding `COc1ccc(Br)cc1S(=O)(=O)NC(=O)/C=C/c1ccccc1Cc1ccc2ccccc2c1`, the activity came out at 0.509%.

In the case of `COc1ccc(/C=C2\COc3ccc(C)cc3C2=O)cc1O`, the activity turned out to be 4.48%.

Turning to `O=[N+]([O-])c1ccc(CNc2nc(NCc3cccc(C(F)(F)F)c3)nc3nc[nH]c23)cc1`, the activity is -13.5% and 7.65%.

With `CCOC(=O)N1CCN(/[N+]([O-])=N/Oc2ccc([N+](=O)[O-])cc2[N+](=O)[O-])CC1`, the activity is -3.94%.

Regarding `COc1ccc(NC(=O)/C=C/c2ccc(Cl)cc2)cc1`, the activity is -10.5%.

As for `CCN(CC)CCCCNc1ncc2cc(-c3c(Cl)cccc3Cl)c(NC(=O)NC(C)(C)C)nc2n1`, the activity was -6.92% and -0.98%.

`CC(C)(C=O)Cc1cc(C(C)(C)C)c(O)c(C(C)(C)C)c1`: the activity was -4.11%.

Consider `N.N.N.N.N.N.N.N.N.N.N.N.N.N.O.O.[Ru+4].[Ru+5].[Ru+5]`, for which the activity is -7.59%.

As for `COc1ccccc1CNCCCCCCNCCCCCCCCNCCCCCCNCc1ccccc1OC`, the activity turned out to be 2.9%.

Regarding `Fc1ccc(C(OCCCc2cnc[nH]2)c2ccc(F)cc2)cc1`, the activity is -0.346%.

Take `OCC1O[C@H]([S-])[C@H](O)[C@@H](O)[C@@H]1O.[Au+]` (some centres not stated): the activity is -1.84%.

Tested on in a further experiment: not listed separately
Nature of the experiment: NCATS anti-infectives library activity on HEK293 viability as a counter-qHTS vs the C. elegans viability qHTS (AID 1745854).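 Also: HEK293 cells exposed to compounds for 24 hr before the viability read; % is scaled to controls: 0 for no effect and ±100 for the full control effect.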 The note with it: HEK293 viability counter-screen; series mostly up to 41.8 µM. The procedure, abridged:
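HEK293 cells (1,500/well) exposed 24 hr at 37C to 1:5 titrations, up to 41.7 uM final; counter-screen to a C. elegans viability qHTS. Viability by CellTiter-Glo luminescence after 10 min at room temperature; digitonin as control.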
A general note: qHTS replaces the single test concentration by a dilution series.
On to `CNc1ncnc2c1ncn2[C@@H]1O[C@H](CO)[C@@H](O)[C@H]1O`, for which the outcome was “inactive”.

As for `CC(C(=O)O)c1ccc(C(=O)c2cccs2)cc1` (configuration not stated), the outcome was “inactive”.

Consider `N=c1ccn2c(n1)O[C@H]1[C@H](O)[C@@H](CO)O[C@H]12`, for which the outcome was “inactive”.

For `CCCCCCOc1ccccc1C(N)=O`, the outcome was “inactive”.

On to `COc1cc(/C=C/C(=O)CC(=O)/C=C/c2ccc(O)c(OC)c2)ccc1O`, for which the outcome was “inactive”.

Turning to `CC[C@@H](C)[C@H]1O[C@]2(CC[C@@H]1C)C[C@@H]1C[C@@H](C/C=C(\C)[C@@H](O[C@H]3C[C@H](OC)[C@@H](O[C@H]4C[C@H](OC)[C@@H](O)[C@H](C)O4)[C@H](C)O3)[C@@H](C)/C=C/C=C3\CO[C@@H]4[C@H](O)C(C)=C[C@@H](C(=O)O1)[C@]34O)O2`, the outcome is “inactive”.
